{
  "source": "paper PMC4552634",
  "about": "“A New Set of Chemical Starting Points with Plasmodium falciparum Transmission-Blocking Potential for Antimalarial Drug Discovery” (PLoS ONE, 2015)",
  "note": "Hit rate of the full screen: of about 13,000 compounds, about 3,200 (25%) showed an effect of 50% or more. This is one part of the list.",
  "data": [
    {"tested_on": "P. falciparum stage V gametocytes", "set-up": "BacTiter-Glo ATP luminescence viability of purified stage V gametocytes in 384-well plates, per cent inhibition versus DMSO", "settings": "48 h, 5 µM; inhibitor", "units": {"% Inhibition": "%"}, "values": [
      {"smiles": "COc1ccccc1N(C)CCNc1cc(C)nc(Nc2ccc(C)cc2)n1", "note": "[TCMDC-133456]", "% Inhibition": -44.09},
      {"smiles": "N#Cc1ccc(N2CCN(Cc3ccc(-c4ccc(-c5nc6ccccc6[nH]5)s4)cc3)CC2)nc1.O=C(O)C(F)(F)F", "note": "[TCMDC-133119]", "% Inhibition": -24.51},
      {"smiles": "COc1ccc(OC)c(CNCC(O)c2cc(C(F)(F)F)cc(C(F)(F)F)c2)c1", "note": "(stereo not drawn) [TCMDC-140306]", "% Inhibition": 38.32},
      {"smiles": "COCCN1CCC(N(Cc2ccc(-c3ccc(C(F)(F)F)cc3)cc2)C(=O)Cn2c(CCc3cccc(F)c3F)cc(=O)c3c2CCC3)CC1", "note": "[TCMDC-141266]", "% Inhibition": 34.4},
      {"smiles": "CCOC(=O)c1cccc(N/C(N)=N/c2nc(C)cc(NCCc3ccccc3)n2)c1", "note": "[TCMDC-138372]", "% Inhibition": 76.13},
      {"smiles": "Cc1cc(F)ccc1-c1nc(Nc2ccncc2)c2ccn(C)c2n1", "note": "[TCMDC-141231]", "% Inhibition": -13.59},
      {"smiles": "Nc1ncc(-c2ccc(S(=O)(=O)Nc3ccc(C(=O)N[C@@H](CCC(=O)O)C(=O)O)cc3)cc2)c(=O)[nH]1", "note": "[TCMDC-137342]", "% Inhibition": -1.262},
      {"smiles": "CN1Cc2cc(NC(=O)/C=C/c3ccccc3Cl)ccc2C(C)(C)C1", "note": "[TCMDC-139315]", "% Inhibition": 78.19},
      {"smiles": "CC1CN(c2ccc(NC(=O)c3ccc(F)cc3)cc2)CCN1Cc1cccc(F)c1", "note": "(stereo not drawn) [TCMDC-135016]", "% Inhibition": 10.14},
      {"smiles": "O=S(=O)(c1ccc(OCc2ccc(Cl)cc2)cc1)c1cc2c(cc1O)CCN(C1CCC1)CC2", "note": "[TCMDC-135997]", "% Inhibition": 28.22},
      {"smiles": "Cc1ccc(-c2ccc3c(c2)C=C(C(=O)NCC2CCN(CC4CCN(C(=O)/C=C/c5ccc(Cl)c(Cl)c5)CC4)CC2)CCC3)cc1", "note": "[TCMDC-140646]", "% Inhibition": 108.7},
      {"smiles": "CC1CN(Cc2ccccc2)CCN1c1ccc(NC(=O)c2ccc(F)cc2)cc1", "note": "(stereo not drawn) [TCMDC-135002]", "% Inhibition": -13.42},
      {"smiles": "CCc1cn(C)c2c(N3CCCC3=O)cc(C(=O)N[C@@H](Cc3ccccc3)[C@H](O)CNC(C)(C)CCCC(C)C)cc12", "note": "[TCMDC-135199]", "% Inhibition": 78.23},
      {"smiles": "CCc1cn(CCCOC)c2ccc(C(=O)N[C@@H](Cc3ccccc3)[C@H](O)CNCc3cccc(C(F)(F)F)c3)cc12", "note": "[TCMDC-135241]", "% Inhibition": 4.563},
      {"smiles": "Cc1ccccc1C1CCN(C2CCC(NC(=O)/C=C/c3cccc(Cl)c3)CC2)CC1", "note": "(stereo not drawn) [TCMDC-133508]", "% Inhibition": -91.25},
      {"smiles": "CNCc1cccc(-c2ccc3ccnc(N)c3c2)c1", "note": "[TCMDC-136794]", "% Inhibition": 70.03},
      {"smiles": "N#Cc1ccc(-c2nc(CO)c(C(=O)NCCCCN3CCC(c4ccc5c(c4OCC(N)=O)CCCC5)CC3)s2)cc1", "note": "[TCMDC-138872]", "% Inhibition": -1.012},
      {"smiles": "COc1cc(CNC2Cc3ccccc3C2)ccc1Oc1ccc2nc[nH]c2c1", "note": "[TCMDC-133481]", "% Inhibition": -19.03},
      {"smiles": "CC(C)[C@H](NC(=O)c1ccc(O)c(-c2cccc(C(F)(F)F)c2)c1)C(=O)NC1CCCc2ccccc21", "note": "(stereo partly drawn) [TCMDC-140819]", "% Inhibition": -19.12},
      {"smiles": "O=C(Nc1cccc(OCc2ccccc2)c1)c1ccc(CN2CCC(Cc3ccccc3)CC2)cc1", "note": "[TCMDC-136885]", "% Inhibition": -23.99},
      {"smiles": "CCN(CC)CCCn1c(N)c(-c2nc3ccccc3[nH]2)c2nc(C#N)c(C#N)nc21", "note": "[TCMDC-123680]", "% Inhibition": 117},
      {"smiles": "COc1cccc(NC(=O)c2cc([N+](=O)[O-])ccc2NC(=O)CN2CCc3ccccc3C2)c1", "note": "[TCMDC-123678]", "% Inhibition": 69.57},
      {"smiles": "CC1CN(Cc2cccc(F)c2)CCN1c1ccc(NC(=O)c2cccs2)cc1", "note": "(stereo not drawn) [TCMDC-135009]", "% Inhibition": 3.6},
      {"smiles": "NC1=NC(c2ccccc2)(c2ccccc2)C(=O)N1Cc1ccc(-c2ccncc2)cc1", "note": "[TCMDC-136894]", "% Inhibition": 25.37},
      {"smiles": "COc1ccc2ncc(Cl)c(CCN3C[C@H](CNCc4ccc5c(n4)NC(=O)CS5)[C@H](O)C3)c2n1", "note": "[TCMDC-136241]", "% Inhibition": 10.16},
      {"smiles": "CCOc1ccc(Nc2ccc3nonc3c2S(=O)(=O)Nc2ccc(OCC)cc2)cc1", "note": "[TCMDC-138325]", "% Inhibition": -11.05},
      {"smiles": "O=C(Nc1ccc(F)cc1)NC1CCN(c2ccnc3cc(Cl)ccc23)CC1", "note": "[TCMDC-133570]", "% Inhibition": -24.37},
      {"smiles": "CCOc1ccc(-c2nc(NC(=O)CS(=O)(=O)c3ccccc3)sc2C)cc1", "note": "[TCMDC-123524]", "% Inhibition": 43.85},
      {"smiles": "Cc1noc(C)c1-c1ccc2c(Nc3nccc4ccccc34)c(C(N)=O)cnc2c1", "note": "[TCMDC-136456]", "% Inhibition": 97},
      {"smiles": "CCC(C)(C)c1ccc(N2C(N)=NC(N)=NC2(C)C)cc1", "note": "[TCMDC-137919]", "% Inhibition": 8.342},
      {"smiles": "CNC(=O)/C=C/c1cc(NC(=O)Nc2ccnc3c(Br)cccc23)ccc1OC", "note": "[TCMDC-140331]", "% Inhibition": 7.673},
      {"smiles": "CCN(CCO)Cc1ccc(-c2ccc(NS(=O)(=O)c3cccc4cccnc34)cc2)cc1", "note": "[TCMDC-136477]", "% Inhibition": -29.46},
      {"smiles": "O=C(Nc1cccc(-c2cccc(-c3nc4ccc(F)cc4[nH]3)c2)c1)c1ccoc1", "note": "[TCMDC-136841]", "% Inhibition": 83.89},
      {"smiles": "COc1cccc(-c2[nH]c3ccccc3c2CN2CCC(c3c(C)cccc3C)CC2)c1", "note": "[TCMDC-141630]", "% Inhibition": 29.07},
      {"smiles": "COc1ccc2nccc([C@@H](O)CN3CCC(NCc4cc5ccc(C#N)cc5[nH]4)CC3)c2c1", "note": "[TCMDC-140696]", "% Inhibition": 8.806},
      {"smiles": "CCOc1ccccc1N1CCN(CCCNC(=O)/C(=C/C=C/c2cc3cc(Cl)c(Cl)cc3[nH]2)OC)CC1", "note": "[TCMDC-139176]", "% Inhibition": 6.847},
      {"smiles": "Cc1ccc(C)c(CC(=O)N2CCC(n3c(C)nc4ccc(F)cc43)CC2)c1", "note": "[TCMDC-124790]", "% Inhibition": 89.97},
      {"smiles": "O=C(N[C@@H](CC1CCCCC1)C(=O)NCCN1CCCC1)c1ccc(O)c(-c2ccc(Cl)c(Cl)c2)c1", "note": "[TCMDC-140830]", "% Inhibition": 4.598},
      {"smiles": "N#CC1(c2ccccc2)CCN(c2nc(NCCCN3CCCC3=O)nc(N3CCCC4CCCCC43)n2)CC1", "note": "(stereo not drawn) [TCMDC-139927]", "% Inhibition": -17.2},
      {"smiles": "C[C@H](Cc1ccc(C[C@@H](C)NCC(O)c2cc(Cl)c(N)c(Cl)c2)cc1)NCC(O)c1cc(Cl)c(N)c(Cl)c1", "note": "(stereo partly drawn) [TCMDC-131548]", "% Inhibition": 39.43},
      {"smiles": "CN(C)CCCn1cncc1-c1ccc2ncnc(Nc3ccc(OCc4ccccc4)cc3)c2c1", "note": "[TCMDC-138088]", "% Inhibition": 1.652},
      {"smiles": "COc1cccc(NC(=O)NC2CCN(c3ccnc(Nc4cc(OC)c(OC)c(OC)c4)n3)C2)c1", "note": "(stereo not drawn) [TCMDC-133627]", "% Inhibition": -76.2},
      {"smiles": "COCCCNC(=S)NN=C(C)c1ccccn1", "note": "[TCMDC-137907]", "% Inhibition": 93.04},
      {"smiles": "Cc1cc(OCC2CCCO2)c2cc(NC(=O)C(=O)Nc3ccc4nc(C)cc(OCC5CCCO5)c4c3)ccc2n1", "note": "(stereo not drawn) [TCMDC-139970]", "% Inhibition": -0.178},
      {"smiles": "CCC[C@@H](/C=N/N(C)C(=O)OC(C)(C)C)NC(=O)[C@H](CC(C)C)NC(=O)c1cc2cccc(OC)c2o1", "note": "[TCMDC-136059]", "% Inhibition": -6.333}
    ]}
  ]
}
